Results as given in publication PMC5540273 (PLoS ONE, 2017).
Like-named read-outs stand apart in the source and are kept apart here.

Experiments:
GRK3 = tested on: T1, GRK3; conditions: concentration: 1 μM, replicates: in singlicate; n = 1
T1 construct: gene ADRBK2

GRK4 = conditions: concentration: 1 μM, replicates: in singlicate; n = 1
GRK7 = conditions: concentration: 1 μM, replicates: in singlicate; n = 1
GSK3A = conditions: concentration: 1 μM, replicates: in singlicate; n = 1
GSK3B = conditions: n = 1
HASPIN = tested on: T2, HASPIN; conditions: concentration: 1 μM, replicates: in singlicate; n = 1
T2 construct: gene GSG2

HCK = conditions: concentration: 1 μM, replicates: in singlicate; n = 1
HIPK1 = conditions: concentration: 1 μM, replicates: in singlicate; n = 1
HIPK2 = conditions: concentration: 1 μM, replicates: in singlicate; n = 1
HIPK3 = conditions: concentration: 1 μM, replicates: in singlicate; n = 1
[1] = concentration: 1 μM, replicates: in singlicate
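Further: KINOMEscan kinase panel screen.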

Compound	%Inh (GRK3)	%Inh (GRK4)	%Inh (GRK7)	%Inh (GSK3A)	%Inh (GSK3B; [1])	%Inh (HASPIN)	%Inh (HCK)	%Inh (HIPK1)	%Inh (HIPK2)	%Inh (HIPK3)	%Inh (GSK3B; 1 µM)
Cn1cncc1-c1cc2c(Nc3ccc(OCc4ccccc4)cc3)ncnc2cn1 [GW281179]	33%	0%	0%	8%	11%	0%	0%	0%	0%	0%	
CNCc1ccc2nc(NC(=O)c3ccc(C(C)(C)C)cc3)cn2c1	36%	0%	10%	3%	11%	5%	3%	17%	13%	17%	
Cc1cccc2c(-c3ccncn3)c(-c3ccc(F)cc3)nn12 [GW515532]	0%	12%	0%	1%	0%	21%	0%	0%	0%	0%	
COc1ccc(CSc2nnc(-c3ccc4ncsc4c3)o2)cc1C(F)(F)F	1%	18%	0%	98.4%		45%	0%	38%	0%	0%	89%
O=C(Nc1n[nH]c2nc(-c3cccs3)c(Br)cc12)C1CC1 [SB-735297]	0%	0%	17%	93.8%		0%	0%	27%	58%	11%	52%
Nc1nccc(-c2c(-c3ccc(F)cc3)ncn2C2CCN(Cc3ccccc3)CC2)n1 [SB-219980]	6%	0%	6%	16%	11%	0%	9%	0%	0%	0%	
COC(=O)c1cccc(NC(=O)NC2CCN(c3ccnc(Nc4ccc(F)cc4)n3)C2)c1 (stereo not shown) [GSK1379725]	38%	0%	0%	0%	0%	0%	0%	0%	0%	0%	
O=C(Nc1n[nH]c2cc(-c3ccsc3)ccc12)C1CC1 [SB-732932]	40%	79%	0%	38%		43%	0%	7%	26%	24%	29%
CC(=O)c1cccc(NC(=O)NC2CCN(c3ccnc(Nc4ccc(F)cc4)n3)C2)c1 (stereo not shown) [GSK1379710]	49%	0%	0%	32%	4%	26%	2%	0%	0%	7%	
Cc1ccc(NC(=O)Nc2ccccc2)cc1-c1ccc(C(=O)Nc2ccncc2)cc1 [GSK1398471]	0%	0%	0%	12%	11%	1%	0%	0%	0%	13%	
COc1cc2ncnc(Nc3cccc(Br)c3)c2cc1OC.Cl [GI230329]	26%	0%	0%	0%	0%	20%	24%	0%	0%	0%	
CC(C)c1ccc(O)cc1Nc1ccnc2ccc(C(F)(F)F)cc12 [GW482059]	0%	21%	0%	19%	0%	3%	10%	0%	31%	0%	
Cc1cnc(N)c(/C=C/c2cncc(C(=O)NCCc3ccc(Cl)cc3Cl)c2)c1.Cl [GSK190937]	6%	0%	0%	5%	0%	29%	0%	0%	0%	26%	
COc1ccc(CSc2nnc(-c3ccc4nccn4c3)o2)cc1C(F)(F)F	37%	0%	15%	93.8%	93.8%	32%	0%	31%	20%	5%	
COC(=O)c1cccc(NC(=O)NC2CCN(c3ccnc(Nc4ccc(OC)cc4)n3)C2)c1 (stereo not shown) [GSK1379746]	43%	0%	0%	0%	12%	0%	0%	0%	0%	0%	
Nc1cccc(-c2ccc3c(N)n[nH]c3c2)n1 [GSK2192730]	0%	13%	19%	19%	26%	39%	0%	23%	0%	25%	
CCCCc1nn2ncccc2c1-c1ccnc(NC2CC2)n1 [GW684374]	17%	0%	0%	4%	1%	0%	0%	0%	0%	8%	

Compound	%Inh (GRK3)	%Inh (GRK4)	%Inh (GRK7)	%Inh (GSK3A)	%Inh (GSK3B; [1])	%Inh (HASPIN)	%Inh (HCK)	%Inh (HIPK1)	%Inh (HIPK2)	%Inh (HIPK3)	%Inh (GSK3B; 1 µM)
COc1cccc(NC(=O)Nc2ccc(C)c(-c3ccc(C(=O)Nc4ccncc4)cc3)c2)c1 [GSK1398474]	0%	3%	0%	10%	13%	0%	0%	0%	0%	20%	
COc1nccc(-c2c(-c3ccc(F)cc3)ncn2CCCN2CCOCC2)n1 [SB-282852]	14%	23%	37%	17%	10%	0%	0%	46%	76%	0%	
Nc1ncnc2occ(-c3ccc4c(c3)CCN4C(=O)Cc3cc(F)ccc3F)c12 [GSK2645446]	0%	0%	0%	0%	2%	0%	0%	0%	0%	0%	
c1ccc(-c2ccnc3[nH]ccc23)cc1 [SB-693578]	56%	3%	0%	22%	13%	60%	0%	4%	0%	34%	
O=c1cc(N2CCOCC2)nc2n(Cc3cccc(Cl)c3Cl)c3ccccc3n12 [GSK2299009]	0%	25%	0%	5%	14%	0%	0%	9%	0%	19%	
CCn1c(-c2c(N)noc2C)nc2cnccc21 [SB-737856]	42%	6%	0%	0%	2%	0%	0%	0%	0%	0%	
CC(C)c1cc(-c2ccc3c(N)n[nH]c3c2)nc(N)n1 [GSK2250882]	0%	10%	0%	0%	0%	83%	0%	15%	0%	9%	
CSc1ccc(-c2nc3n(c2-c2ccncc2)CCC3)cc1 [SKF-105561]	28%	5%	0%	0%	20%	35%	7%	0%	0%	6%	
CS(=O)(=O)Cc1ccc(Nc2nccc(-c3c(-c4cccc(NC(=O)C5CCCCC5)c4)nn4ncccc34)n2)cc1 [GSK350559]	0%	0%	5%	0%	20%	17%	1%	5%	14%	23%	
Cc1ccc(NC(=O)c2ccc(Cl)cc2)cc1-c1ccc(C(=O)Nc2ccncc2)cc1 [GSK1398467]	24%	0%	0%	3%	17%	0%	0%	0%	0%	3%	
COc1ccc(CSc2nnc(-c3ccc4c(c3)CCO4)o2)cc1	3%	1%	0%	75%		42%	0%	9%	0%	0%	0%
COc1ccc(Nc2nccc(N3CCC(NC(=O)c4cc5ccccc5s4)C3)n2)cc1 (stereo not shown) [GSK1379738]	0%	0%	0%	11%	14%	24%	0%	0%	0%	7%	
COc1ccc2cc(-c3nc(-c4ccccc4C(C)C)[nH]c3-c3ccncc3)ccc2c1 [SB-660566]	34%	0%	0%	2%	17%	0%	0%	0%	0%	25%	
Fc1ccc(-c2nn3cccc(F)c3c2-c2ccncc2)cc1 [GW475620]	0%	26%	0%	0%	11%	5%	15%	0%	0%	4%	
Cl.Cl.Cl.N#Cc1ccc(CCNc2nccc(-c3cccc(CN4CCNCC4)c3)n2)cc1 [GSK2137462]	0%	0%	5%	31%	7%	42%	0%	1%	0%	21%	
COc1cccc(C2=C(Nc3cc(Cl)c(O)c(Cl)c3)C(=O)NC2=O)c1 [SB-390767]	28%	1%	0%	44%		0%	0%	0%	0%	20%	33%
O=C(Nc1n[nH]c2nc(-c3ccco3)c(Br)cc12)C1CCN(Cc2ccccc2)C1.O=C(O)[C@H](O)[C@@H](O)C(=O)O (stereo not shown) [SB-742034]	0%	11%	42%	97.8%		0%	7%	30%	32%	25%	72%
